RXFP1 antagonist – blocks the human relaxin receptor RXFP1. activity change, negative = inhibition, % at 57.5 µM. HEK293-RXFP1, relaxin-stimulated cAMP HTRF, 30 min; hits give low values. AID 1259400. 0.59% of 350,000 active;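 active = activity change of -60% or lower, but not beyond a set lower limit; inconclusive = change between -60% and -40%, or beyond the set limit; inactive = change above -40%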
RXFP1 agonist – RXFP1 (human) receptor agonism | 0.3% of 370,000 active | Potency, µM (top dose mostly 57.5 µM), actives largely listed as activators | Q9HBX9 | HEK293T-RXFP1 cAMP TR-FRET, 30 min; response scale: percent of porcine relaxin response, buffer zero; active = well fitted activation curve with a large enough effect; inconclusive = small, poorly fitted or top-dose-only effect; note: nearly all actives have a fitted effect of over 60% in size
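Agonist response is measured as cAMP accumulation in an RXFP1-transfected HEK293T line under PDE4 inhibition. Values are scaled between buffer-only and 29 nM porcine relaxin, and EC50s come from standard Hill equation fits.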
gsp agonist – agonists of gsp mutant (McCune-Albright syndrome); AID 624287; gsp mutant cells, cAMP HTRF, 30 min; 0.13% of 340,000 active; Potency, µM (doses to about 76.9 µM), actives largely listed as activators; active = well fitted activation curve with a large enough effect; inconclusive = small, poorly fitted or top-dose-only effect, or another doubt; inactive = no such curve, though single readings can be large or run the other way; cell line not stated here;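 note: phosphodiesterase inhibitor Ro 20-1724 added with compounds to block cAMP breakdown; nearly all actives have a fitted effect of over 60% in size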
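Cells stably selected in G418 were plated at 2000/well, grown 16-24 hr, then given compounds in DMSO with the PDE inhibitor […] (300 uM solution added) for 30 min at 37C; cAMP was read by HTRF.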
gsp antagonist – gsp mutant antagonism | gsp-mutant cells, cAMP HTRF, 30 min | Potency, µM (highest dose often 76.9 µM), hits mostly inhibitors | 0.4% of 340,000 active | AID 624288; calls by dose curve; cell line not stated here;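 note: intracellular cAMP measured with PDE inhibitor Ro 20-1724 present during compound exposure; nearly all actives have a fitted effect of over 65% in size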
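HTRF cAMP measurement after 30 min RT detection following 30 min, 37C compound treatment alongside […] (added as 300 uM solution) in G418-selected cells seeded at 2000/well and grown 16–24 h.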
A number is an active result; 0 = inactive; ? = inconclusive; - = no result given; + = active, no number; [ ] = remark or other dose. This is a sample that favours compounds with a hit; in the whole collection about 0.9% have one here.

SMILES	RXFP1 antagonist	RXFP1 agonist	gsp agonist	gsp antagonist
CCCCCC(O)(c1ccc(OC)cc1)C(CN1CCOCC1)c1ccccc1 (configuration not stated)	-61	0	0	0
CC(NCc1ccc2c(c1)OCO2)c1ccccc1 (configuration not stated)	0	0	0	0
Cc1cc(N2C(=O)C(O)=C(C(=O)c3cc4ccccc4o3)C2c2ccc(Br)cc2)no1 (configuration not stated)	0	22µM	3.5µM	0
COc1ccc(S(=O)(=O)NCCc2c[nH]c3ccc(C)cc23)cc1	0	0	?	31.6µM
O=C(CS(=O)Cc1ccco1)NC/C=C\COc1cc(CN2CCCCC2)ccn1 (configuration not stated)	0	-	-	-
CNC(=S)N(Cc1ccco1)Cc1cc2cc(OC)c(OC)cc2[nH]c1=O	0	0	0[15.4 µM]	6.31µM
Cc1ccc(NC2=NCC(=O)N2C2CCCC2)cc1C	-68.9	0	0[15.4 µM]	0
CCc1nnc(NC(=O)c2nc(S(=O)(=O)Cc3ccc(C)cc3)ncc2Cl)s1	0	0	0[15.4 µM]	28µM
COCCCn1c(=N)c(C(=O)NCc2cccnc2)cc2c(=O)n3cccc(C)c3nc21	0	?	-	-
Cc1ccccc1OCC(=O)Nc1ccc(OCc2cc(=O)n3ccccc3n2)cc1	0	0	-	-
CCOC(=O)C1CCN(S(=O)(=O)c2cc(-c3onc(C)c3C)ccc2OC)CC1	0	0	-	-
CN(C)S(=O)(=O)c1ccc(Cl)c(NC(=O)CN2CCN(Cc3ccc4c(c3)OCO4)CC2)c1	0	0	0	11.2µM
Cc1ccc(NC(=S)NC(=O)/C=C/c2ccco2)c(O)c1	-62.7	0	0	0
CC(Oc1ccc2c3c(c(=O)oc2c1)CCCC3)C(=O)NCC1CCC(C(=O)O)CC1 (configuration not stated)	0	0	0	0
COc1ccc(-c2nc(NC(=O)c3ccc(OCC(=O)Nc4ccc(F)cc4)c(OC)c3)sc2C)cc1	0	28.2µM	?	0
C=CCn1c(=O)[nH]c2cc(C(=O)N3CCN(c4ccc(C(C)=O)cc4)CC3)ccc2c1=O	0	0	0	0
Cc1c(C(=O)OCc2ccccc2)[nH]c2c1C(=O)CC(c1ccc(N(C)C)cc1)C2 (configuration not stated)	0	0	-	-
Cn1sc(NC(=O)c2ccccc2Cl)nc1=O	0	0	0	?
COc1ccc(C(=O)COC(=O)c2n[nH]c3ccccc23)c(OC)c1	0	0	0[15.4 µM]	0
Cc1ccc(S(=O)(=O)C(C#N)c2nc3ccccc3nc2N2CC(C)OC(C)C2)cc1C (configuration not stated)	0	0	0	40µM
COc1cc(C2c3c(-c4ccccc4)n[nH]c3C(=O)N2c2ccccc2)ccc1O (configuration not stated)	0	0	0	0
Cc1cccc(NC(=O)C2CCN(S(=O)(=O)c3c(C)c(C)cc(C)c3C)CC2)n1	-79	0	0	0
CCOC(=O)CC(NS(=O)(=O)c1ccc2[nH]c3c(c2c1)CCCC3)c1ccccc1Cl (configuration not stated)	0	0	-	-
Cc1nc2c(C(=O)NCc3ccccc3)c[nH]n2c(=O)c1Cc1ccccc1Cl	-60	0	-	-
Cc1ccc(C)c(NC(=O)c2ccc3c(c2)N(Cc2ccc(F)cc2)C(=O)CS3=O)c1 (configuration not stated)	-	0	0	0
SMILES	RXFP1 antagonist	RXFP1 agonist	gsp agonist	gsp antagonist
Cc1nc2c(C(=O)NCCc3ccc(Cl)cc3)cnn2c(C)c1Cc1c(F)cccc1Cl	0	0	-	-
CN(CCC#N)C(=O)CSc1ncnc2sc(-c3ccccc3)cc12	0	0	0	0
Cc1cccc(N2CCN(C(=O)CCCSc3nc4ccccc4[nH]3)CC2)c1C	0	0	0	44.7µM
Cc1csc(NC(=O)Cc2ccccc2Cl)n1	0	0	?	0
O=C(COc1ccccc1O)Nc1ccc(Cl)cc1	0	0	0	35.5µM
Cc1ccc(C2CC(c3ccc(Cl)cc3)=NNC2=O)cc1 (configuration not stated)	0	0	0	0
Cc1c(C)c2c(c(C)c1O)CCC(C)(COc1ccc(CC3SC(=O)NC3=O)cc1)O2 (configuration not stated)	-74.8	-	-	-
CCOC(=O)c1sc(=NC(=O)c2cccs2)n(C)c1C	0	28.2µM	0[15.4 µM]	0
CCOc1ccc(CCNC(=O)Cn2c(-c3cccs3)cc3ccccc32)cc1	0	0	-	-
CCOC(=O)C1CCN(C(c2ccc(C)cc2)c2sc3nc(-c4ccco4)nn3c2O)CC1 (configuration not stated)	0	0	-	-
CC(C)S(=O)(=O)c1csc(C(=O)Nc2ccc(F)cc2)c1N	0	0	0[15.4 µM]	+
N#Cc1c(C(F)(F)F)cc(-c2ccccc2Cl)[nH]c1=O	-110	0	0	28µM

Bioassay records (PubChem BioAssay)
